Measured values reported in PubChem BioAssay AID1159580 (chemical genetic matrix, 2015).
Several values for one entry are separate records, joined by “and”; a condition that tells them apart may be missing. Identical values can stand only once. In all, about 5,500 compounds went through this assay and about 2,000 (36%) were called active. About 18% were inconclusive and are not listed. Rule as the data show it: active = normalized growth mostly below about 0.91 (no sharp cut-off); inconclusive = no clear call, values can overlap the other calls; inactive = mostly above about 0.92. This is one part of the list.

Test: chemical genetic growth profiling, strain panel (AID 1159580);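 also: tested at 20 µM; growth read once vehicle control cultures reached saturation at 30 °C; 1 = growth at the plate median or of vehicle wells; lower values mean less growth of the strain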
Settings: S. cerevisiae deletion strains, growth OD

Measured: normalized growth

CNC(C)[C@@H]1CC[C@@H](N)[C@@H](OC2[C@@H](N)C[C@@H](N)[C@H](OC3OC[C@](C)(O)[C@H](NC)[C@H]3O)[C@H]2O)O1 (stereo partly drawn)
inactive: locus YAL013W, strain DEP1, hits give low values 1.02 | locus YAL021C, strain ccr4, hits give low values 1.02 | locus YAL026C, strain drs2, hits give low values 0.997 | locus YAL030W, strain snc1, hits give low values 0.998 | locus YBL061C, strain skt5, hits give low values 0.977 | locus YBR009C, strain hhf1, hits give low values 1.01 | locus YBR021W, strain FUR4, hits give low values 1.02 | locus YBR023C, strain chs3, hits give low values 0.988 | locus YBR171W, strain sec66, hits give low values 0.986 | locus YBR229C, strain ROT2, hits give low values 1.02 | locus YBR231C, strain swc5, hits give low values 0.982 | locus YBR279W, strain paf1, hits give low values 0.991 | locus YCL011C, strain gbp2, hits give low values 1.01 | locus YCL016C, strain dcc1, hits give low values 1 | locus YCL029C, strain bik1, hits give low values 1.01 | locus YCL069W, strain vba3, hits give low values 0.992 | locus YCR088W, strain abp1, hits give low values 0.999 | locus YDL005C, strain med2, hits give low values 0.98 | locus YDL035C, strain GPR1, hits give low values 1.01 | locus YDL040C, strain nat1, hits give low values 0.994 | locus YDL074C, strain BRE1, hits give low values 1.03 | locus YDL101C, strain DUN1, hits give low values 1.01 | locus YDL134C, strain PPH21, hits give low values 1 | locus YDL185W, strain tfp1, hits give low values 1.02 | locus YDL192W, strain arf1, hits give low values 1.04 | locus YDR001C, strain nth1, hits give low values 0.988 | locus YDR069C, strain doa4, hits give low values 0.988 | locus YDR101C, strain arx1, hits give low values 0.992 | locus YDR137W, strain rgp1, hits give low values 1.01 | locus YDR150W, strain NUM1, hits give low values 1.01 | locus YDR159W, strain sac3, hits give low values 0.995 | locus YDR162C, strain NBP2, hits give low values 1.01 | locus YDR195W, strain ref2 0.947 | locus YDR297W, strain sur2, hits give low values 0.983 | locus YDR318W, strain mcm21, hits give low values 1.02 | locus YDR334W, strain swr1, hits give low values 0.98 | locus YDR335W, strain msn5, hits give low values 0.98 | locus YDR388W, hits give low values 1.01 | locus YDR392W, strain spt3, hits give low values 1.03 | locus YDR502C, strain sam2, hits give low values 1.05 | locus YEL003W, strain gim4, hits give low values 0.975 | locus YEL037C, strain rad23, hits give low values 0.995 | locus YEL061C, strain CIN8 (second series), hits give low values 0.982 | locus YEL061C, strain CIN8, hits give low values 1.02 | locus YER015W, strain faa2, hits give low values 0.993 | locus YER016W, strain bim1, hits give low values 0.979 | locus YER110C, hits give low values 1.02 | locus YER111C, strain swi4, hits give low values 0.976 | locus YER155C, strain BEM2 (second series), hits give low values 0.997 | locus YER155C, strain BEM2, hits give low values 1.01 | locus YER167W, strain BCK2, hits give low values 1.01 | locus YFR010W, strain ubp6, hits give low values 0.98 | locus YGL078C, strain dbp3, hits give low values 1.02 | locus YGL086W, strain mad1, hits give low values 1.01 | locus YGL167C, strain pmr1, hits give low values 0.982 | locus YGL173C, strain kem1, hits give low values 0.974 | locus YGL227W, strain vid30, hits give low values 0.987 | locus YGL240W, strain doc1, hits give low values 0.99 | locus YGL248W, strain PDE1, hits give low values 1.01 | locus YGL253W, strain hxk2, hits give low values 0.987 | locus YGR135W, strain pre9, hits give low values 1.05 | locus YGR229C, strain SMI1, hits give low values 1.01 | locus YGR252W, strain gcn5, hits give low values 1.04 | locus YHR013C, strain ard1, hits give low values 1.02 | locus YHR027C, strain rpn1, hits give low values 1 | locus YHR030C, strain SLT2, hits give low values 1.02 and 0.984 | locus YHR079C, strain IRE1 (second series), hits give low values 1.02 | locus YHR079C, strain IRE1, hits give low values 1.01 | locus YHR094C, strain hxt1, hits give low values 1.01 | locus YHR129C, strain ARP1, hits give low values 1 | locus YHR142W, strain chs7, hits give low values 0.971 | locus YHR200W, strain rpn10, hits give low values 1.03 | locus YIL066C, strain RNR3, hits give low values 1.01 | locus YIL073C, strain SPO22, hits give low values 1.04 | locus YIL125W, strain kgd1, hits give low values 1.02 | locus YIR030C, strain dcg1, hits give low values 1.03 | locus YJL092W, strain hpr5, hits give low values 0.993 | locus YJL095W, strain BCK1 (second series), hits give low values 0.993 | locus YJL095W, strain BCK1, hits give low values 1.02 and 1 | locus YJL115W, strain asf1, hits give low values 0.982 | locus YJL129C, strain trk1, hits give low values 0.964 | locus YJL134W, strain LCB3, hits give low values 1.02 | locus YJL154C, strain vps35, hits give low values 0.999 | locus YJL164C, strain tpk1, hits give low values 1.01 | locus YJL166W, strain qcr8, hits give low values 0.984 | locus YJL168C, strain set2, hits give low values 1.02 | locus YJL187C, strain SWE1 (second series), hits give low values 1.01 | locus YJL187C, strain SWE1, hits give low values 0.992 | locus YJR043C, strain POL32, hits give low values 0.996 | locus YJR066W, strain TOR1, hits give low values 0.999 | locus YJR075W, strain HOC1, hits give low values 1.03 | locus YKL009W, strain mrt4, hits give low values 1.01 | locus YKL068W, hits give low values 1.01 | locus YKL085W, strain MDH1 (second series), hits give low values 1.02 | locus YKL085W, strain MDH1, hits give low values 1.02 | locus YKL160W, strain elf1, hits give low values 0.977 | locus YKL190W, strain CNB1, hits give low values 1.02 | locus YKR001C, strain vps1, hits give low values 1.02 | locus YKR026C, strain gcn3, hits give low values 1 | locus YKR091W, strain srl3, hits give low values 0.986 | locus YLL001W, strain dnm1, hits give low values 0.972 | locus YLL026W, hits give low values 0.996 | locus YLL041C, strain sdh2, hits give low values 0.995 | locus YLR027C, strain aat2, hits give low values 0.991 | locus YLR039C, strain RIC1, hits give low values 1.08 | locus YLR058C, strain SHM2, hits give low values 1.03 | locus YLR102C, strain apc9, hits give low values 1.03 | locus YLR113W, strain HOG1, hits give low values 0.987 | locus YLR221C, strain rsa3, hits give low values 0.99 | locus YLR258W, strain gsy2, hits give low values 1 | locus YLR262C, strain YPT6 (second series), hits give low values 0.977 | locus YLR262C, strain YPT6, hits give low values 1.05 | locus YLR268W, strain sec22, hits give low values 1.01 | locus YLR320W, strain mms22, hits give low values 1 | locus YLR330W, strain CHS5, hits give low values 1.01 | locus YLR342W, strain FKS1 (second series), hits give low values 0.996 | locus YLR342W, strain FKS1, hits give low values 0.977 | locus YLR357W, strain rsc2, hits give low values 0.991 | locus YLR370C, strain arc18, hits give low values 0.984 | locus YLR371W, strain rom2, hits give low values 1.01 | locus YLR384C, strain iki3, hits give low values 0.992 | locus YLR418C, strain cdc73, hits give low values 1.02 | locus YML016C, strain PPZ1, hits give low values 1.01 | locus YML032C, strain rad52, hits give low values 1.02 | locus YML120C, strain ndi1, hits give low values 0.996 | locus YML124C, strain tub3, hits give low values 1.01 | locus YMR058W, strain fet3, hits give low values 0.994 | locus YMR078C, strain ctf18, hits give low values 1.02 | locus YMR125W, strain sto1, hits give low values 0.979 | locus YMR129W, hits give low values 1 | locus YMR205C, strain PFK2, hits give low values 0.987 | locus YMR223W, strain ubp8, hits give low values 1.04 | locus YMR231W, strain pep5, hits give low values 0.988 | locus YMR263W, strain SAP30, hits give low values 1.01 | locus YMR307W, strain GAS1, hits give low values 1 | locus YNL067W, strain RPL9B, hits give low values 1.02 | locus YNL071W, strain lat1, hits give low values 0.996 | locus YNL153C, strain GIM3, hits give low values 1.01 | locus YNL183C, strain NPR1, hits give low values 0.97 | locus YNL209W, strain ssb2, hits give low values 1 | locus YNL233W, strain BNI4, hits give low values 1.01 | locus YNL248C, strain rpa49, hits give low values 1.02 | locus YNL250W, strain rad50, hits give low values 1.05 | locus YNL271C, strain bni1, hits give low values 1.03 | locus YNL298W, strain CLA4, hits give low values 1.02 | locus YNL307C, strain MCK1, hits give low values 1.03 | locus YNL322C, strain KRE1 (second series), hits give low values 0.988 | locus YNL322C, strain KRE1, hits give low values 1.02 | locus YNR049C, strain mso1, hits give low values 0.986 | locus YNR052C, strain pop2, hits give low values 1.02 | locus YOL006C, strain TOP1, hits give low values 1.06 | locus YOL012C, strain htz1 0.693 | locus YOL147C, strain pex11, hits give low values 1.02 | locus YOR001W, strain rrp6, hits give low values 0.985 | locus YOR061W, strain CKA2, hits give low values 1.01 | locus YOR069W, strain VPS5, hits give low values 1.01 | locus YOR070C, strain gyp1, hits give low values 0.987 | locus YOR080W, strain dia2, hits give low values 0.982 | locus YOR083W, strain WHI5, hits give low values 0.977 | locus YOR106W, strain vam3, hits give low values 0.983 | locus YOR136W, strain idh2, hits give low values 1.02 | locus YOR144C, strain elg1, hits give low values 1.01 | locus YOR184W, strain ser1, hits give low values 1.03 | locus YOR231W, strain MKK1, hits give low values 0.976 | locus YOR265W, strain rbl2, hits give low values 0.987 | locus YOR270C, strain vph1, hits give low values 0.996 | locus YOR290C, strain snf2, hits give low values 1.01 | locus YOR316C, strain cot1, hits give low values 1.02 | locus YPL051W, strain arl3, hits give low values 0.982 | locus YPL078C, strain atp4, hits give low values 0.973 | locus YPL106C, strain sse1, hits give low values 1 | locus YPL240C, strain hsp82, hits give low values 0.99 | locus YPL256C, strain CLN2, hits give low values 0.988 | locus YPR119W, strain clb2, hits give low values 1.03 | locus YPR141C, strain kar3, hits give low values 1.02 | locus YPR163C, strain tif3, hits give low values 1.02 | locus YPR167C, strain met16, hits give low values 1.02 | strain wtn01, hits give low values 1.01
